# The supplement of paper PMC8728848
# About 410 targets per protein were measured; listed, in parts, are those with the strongest signals and a random draw of the rest.
# B1: P-Selectin (Homo sapiens), P16109 (protein)
# chain: MANCQIAILYQRFQRVVFGISQLLCFSALISELTNQKEVAAWTYHYSTKAYSWNISRKYCQNRYTDLVAIQNKNEIDYLNKVLPYYSSYYWIGIRKNNKTWTWVGTKKALTNEAENWADNEPNNKRNNEDCVEIYIKSPSAPGKWNDEHCLKKKHALCYTASCQDMSCSKQGECLETIGNYTCSCYPGFYGPECEYVRECGELELPQHVLMNCSHPLGNFSFNSQCSFHCTDGYQVNGPSKLECLASGIWTNKPPQCLAAQCPPLKIPERGNMTCLHSAKAFQHQSSCSFSCEEGFALVGPEVVQCTASGVWTAPAPVCKAVQCQHLEAPSEGTMDCVHPLTAFAYGSSCKFECQPGYRVRGLDMLRCIDSGHWSAPLPTCEAISCEPLESPVHGSMDCSPSLRAFQYDTNCSFRCAEGFMLRGADIVRCDNLGQWTAPAPVCQALQCQDLPVPNEARVNCSHPFGAFRYQSVCSFTCNEGLLLVGASVLQCLATGNWNSVPPECQAIPCTPLLSPQNGTMTCVQPLGSSSYKSTCQFICDEGYSLSGPERLDCTRSGRWTDSPPMCEAIKCPELFAPEQGSLDCSDTRGEFNVGSTCHFSCDNGFKLEGPNNVECTTSGRWSATPPTCKGIASLPTPGLQCPALTTPGQGTMYCRHHPGTFGFNTTCYFGCNAGFTLIGDSTLSCRPSGQWTAVTPACRAVKCSELHVNKPIAMNCSNLWGNFSYGSICSFHCLEGQLLNGSAQTACQENGHWSTTVPTCQAGPLTIQEASTSITAYKSEGESAEFSFPLNLGEESLQGELRWKAEKAPSSQSWITFSLKNQKVSVQKSTSNPKFQLSETLPLTLQIPQVSLQFAGSGNLTLTLDRGILYQEVNLVVMKVTQPDSNTLTCEVMGPTSPKMRLILKQENQEARVSRQEKVIQVQAPEAGVWQCLLSEGEEVKMDSKIQVLSKGLNSGGGSGGGTGGGDLAPQMLRELQETNAALQDVRELLRQQVKEITFLKNTVMECDACGLDRNLPPLAPLGPHPETLVKVKDAEDQLGARVGYIELDLNSGKILESFRPEERFPMMSTFKVLLCGAVLSRIDAGQEQLGRRIHYSQNDLVEYSPVTEKHLTDGMTVRELCSAAITMSDNTAANLLLTTIGGPKELTAFLHNMGDHVTRLDRWEPELNEAIPNDERDTTMPVAMATTLRKLLTGELLTLASRQQLIDWMEADKVAGPLLRSALPAGWFIADKSGAGERGSRGIIAALGPDGKPSRIVVIYTTGSQATMDERNRQIAEIGASLIKHWGPDYKDHDGDYKDHDIDYKDDDDKGPHHHHHH
# Columns and labels:
# Test in all cases: glycan array binding signal (z-score within array); higher = stronger binding
# Details in all cases: glycan notation: IUPAC condensed, linker removed
# Fuc(a1-2)Gal = biological target: Fuc(a1-2)Gal
# How it was run: (§1)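 Arrays were curated from the Consortium for Functional Glycomics database, 3228 in total, and kept only where the protein sequence was available. Binding is expressed as a within-array Z-score. This score was averaged across arrays of the same protein sequence at different concentrations or buffers and across linkers, and negative values can be read as non-binding.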
# Fuc(a1-2)Gal(b1-4)Glc6S = biological target: Fuc(a1-2)Gal(b1-4)Glc6S
# How it was run: as §1
# [1] = biological target: Fuc(a1-2)[Gal(a1-4)]Gal(b1-4)GlcNAc
# How it was run: as §1
# Gal(a1-3)GalNAc = biological target: Gal(a1-3)GalNAc
# How it was run: as §1
# Gal(b1-3)GalNAc = biological target: Gal(b1-3)GalNAc
# How it was run: as §1
# Gal(b1-4)Glc = biological target: Gal(b1-4)Glc
# How it was run: as §1
# [2] = biological target: Gal(b1-4)GlcNAc(a1-6)Gal(b1-4)GlcNAc
# How it was run: as §1
# [3] = biological target: Gal(b1-4)GlcNAc(b1-3)Gal(b1-4)Glc
# How it was run: as §1
# Gal3S(b1-3)GalNAc = biological target: Gal3S(b1-3)GalNAc
# How it was run: as §1
# Gal3S6S(b1-4)GlcNAc6S = biological target: Gal3S6S(b1-4)GlcNAc6S
# How it was run: as §1
# [4] = biological target: GlcNAc(b1-2)Man(a1-3)[GlcNAc(b1-2)Man(a1-6)]Man(b1-4)GlcNAc(b1-4)GlcNAc
# How it was run: as §1
# [5] = biological target: GlcNAc(b1-3)[GlcNAc(b1-6)]GalNAc
# How it was run: as §1
# [6] = biological target: GlcNAc(b1-4)GlcNAc(b1-4)GlcNAc(b1-4)GlcNAc(b1-4)GlcNAc(b1-4)GlcNAc
# How it was run: as §1
# Kdn(a2-3)Gal(b1-4)GlcNAc = biological target: Kdn(a2-3)Gal(b1-4)GlcNAc
# How it was run: as §1
# [7] = biological target: Man(a1-3)[Man(a1-6)]Man(a1-6)[Man(a1-3)]Man(b1-4)GlcNAc(b1-4)GlcNAc
# How it was run: as §1
# [8] = biological target: Man(a1-3)[Man(a1-6)]Man(b1-4)GlcNAc(b1-4)GlcNAc
# How it was run: as §1
# [9] = biological target: Neu5Ac(a2-3)Gal(b1-3)GalNAc6S
# How it was run: as §1
# [10] = biological target: Neu5Ac(a2-3)Gal(b1-3)[Fuc(a1-4)]GlcNAc
# How it was run: as §1
# [11] = biological target: Neu5Ac(a2-3)Gal(b1-3)[Fuc(a1-4)]GlcNAc(b1-3)Gal(b1-4)[Fuc(a1-3)]GlcNAc
# How it was run: as §1
# [12] = biological target: Neu5Ac(a2-3)Gal(b1-3)[Neu5Ac(a2-6)]GalNAc
# How it was run: as §1
# [13] = biological target: Neu5Ac(a2-3)Gal(b1-4)GlcNAc(b1-3)Gal(b1-3)GlcNAc
# How it was run: as §1
# [14] = biological target: Neu5Ac(a2-3)Gal(b1-4)[Fuc(a1-3)]GlcNAc(b1-6)[Gal(b1-3)]GalNAc
# How it was run: as §1
# [15] = biological target: Neu5Ac(a2-3)Gal(b1-4)[Fuc(a1-3)]GlcNAc6S
# How it was run: as §1
# [16] = biological target: Neu5Ac(a2-3)[Neu5Ac(a2-6)]GalNAc
# How it was run: as §1
# [17] = biological target: Neu5Ac(a2-6)GalNAc(b1-4)GlcNAc
# How it was run: as §1
# [18] = biological target: Neu5Gc(a2-3)Gal(b1-3)[Fuc(a1-4)]GlcNAc
# How it was run: as §1
binder,measurement,setting,value
B1,glycan array binding signal (z-score),Fuc(a1-2)Gal,-0.092
same,glycan array binding signal (z-score),Fuc(a1-2)Gal(b1-4)Glc6S,-0.268
same,glycan array binding signal (z-score),[1],-0.151
same,glycan array binding signal (z-score),Gal(a1-3)GalNAc,-0.071
same,glycan array binding signal (z-score),Gal(b1-3)GalNAc,-0.218
same,glycan array binding signal (z-score),Gal(b1-4)Glc,-0.174
same,glycan array binding signal (z-score),[2],-0.301
same,glycan array binding signal (z-score),[3],-0.219
same,glycan array binding signal (z-score),Gal3S(b1-3)GalNAc,-0.113
same,glycan array binding signal (z-score),Gal3S6S(b1-4)GlcNAc6S,4.08
same,glycan array binding signal (z-score),[4],-0.237
same,glycan array binding signal (z-score),[5],-0.329
same,glycan array binding signal (z-score),[6],-0.163
same,glycan array binding signal (z-score),Kdn(a2-3)Gal(b1-4)GlcNAc,-0.191
same,glycan array binding signal (z-score),[7],-0.052
same,glycan array binding signal (z-score),[8],0.332
same,glycan array binding signal (z-score),[9],0.282
same,glycan array binding signal (z-score),[10],6.36
same,glycan array binding signal (z-score),[11],3.52
same,glycan array binding signal (z-score),[12],0.025
same,glycan array binding signal (z-score),[13],-0.141
same,glycan array binding signal (z-score),[14],0.071
same,glycan array binding signal (z-score),[15],9.93
same,glycan array binding signal (z-score),[16],-0.109
same,glycan array binding signal (z-score),[17],-0.322
same,glycan array binding signal (z-score),[18],4.38
